Test results from PubChem BioAssay (NCI).
This is part of a sample that, as a whole, favours compounds with a hit. Of some 79,000 tested, about 15% had one in any assay. No stated cut-off is given here; in the data, active means growth inhibition above about 70%; inactive means the rest.

Legend:
[1] = NCI Yeast Anticancer Drug Screen. Data for the rad50 strain (AID 155);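 further: 0% = growth of vehicle-only cultures of the same strain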; settings: S. cerevisiae rad50 strain growth inhibition; at 50.0 µM; stronger effect = higher value
Outline: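 Growth of the mutant yeast was measured after compound exposure and referenced to vehicle-treated cultures.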

[2] = NCI Yeast Anticancer Drug Screen. Data for the mec2-1 strain (AID 157); settings: S. cerevisiae mec2-1 strain, at 50.0 µM, stronger effect = higher value
Outline: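 Using mec2-1 yeast: add compound, measure growth, express inhibition versus vehicle-treated cultures.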

[3] = NCI Yeast Anticancer Drug Screen. Data for the sgs1 mgt1 strain (AID 161);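 further: 0% = growth of cultures given vehicle only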; settings: S. cerevisiae sgs1 mgt1 strain, at 50.0 µM, stronger effect = higher value
Outline: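 This yeast growth screen uses a strain with defined DNA-repair lesions; compound-treated growth is compared with vehicle-treated growth.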

[4] = NCI Yeast Anticancer Drug Screen. Data for the cln2 rad14 strain (AID 165);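 further: 0% = growth equal to vehicle treated cultures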; settings: S. cerevisiae cln2 rad14 strain, at 50.0 µM, stronger effect = higher value
Outline: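 Yeast strain cln2 rad14, bearing defects in cell cycle control and DNA repair, serves as the test system; values reflect growth inhibition compared with vehicle.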

[5] = NCI Yeast Anticancer Drug Screen. Data for the bub3 strain (AID 167); settings: S. cerevisiae bub3 mutant strain, at 50.0 µM, stronger effect = higher value
Outline: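 Whole-cell yeast assay. The mutant strain was incubated with compounds, and growth inhibition was determined by comparison with vehicle-treated cells.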

[6] = NCI Yeast Anticancer Drug Screen. Data for the mlh1 rad18 strain (AID 175); settings: S. cerevisiae mlh1 rad18 strain growth inhibition; at 50.0 µM; stronger effect = higher value
Outline: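 Steps: expose repair-defective yeast to compound; measure growth; express inhibition against vehicle-treated controls.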

Measured: growth inhibition

COc1ccc(CCNC(=S)NCCc2ccc(OC)c(OC)c2)cc1OC
inactive: [1] -17.1% | [2] -17.1% | [3] 2.1% | [4] 20.2% | [5] 34.5% | [6] -1.4%

O=C1NC(=O)C(=Nc2cccc3c(=O)[nH][nH]c(=O)c23)C(c2nc3ccccc3s2)C1=O (stereo not given)
inactive: [1] 20.2% | [2] -9.7% | [3] -12.8% | [4] 8.7% | [5] -3.05% | [6] 4.7%

CN(C)CCC1(C2=CCCC2)CC/C(=C\c2ccccc2)C1=O (stereo not given)
inactive: [1] 16.9% | [2] -17.8% | [3] -5.6% | [4] 14.7% | [5] -45.6% | [6] 2.5%

O=C(/C=C/c1ccccc1)c1ccc(O)cc1O
inactive: [1] -27.3% | [2] -13.2% | [3] 14.8% | [4] -27.1% | [5] 1.65% | [6] 2.1%

CC(C)(CO)CN1CCCC1
inactive: [1] 10.3% | [2] -25.9% | [3] -4.05% | [4] 1.3% | [5] 3% | [6] 0.8%

NNC(=O)c1ccc2ccccc2c1O
inactive: [1] 17.4% | [2] 14.8% | [3] 17.1% | [4] 0.05% | [5] 22.1% | [6] 49%

CCCCCCCCCCCCCCC(O)CO (stereo not given)
inactive: [1] -11.3% | [2] -12.7% | [3] -4.45% | [4] -102% | [5] -27.1% | [6] -20.9%

CN(C)C(=O)NO
inactive: [1] -32% | [2] -26.1% | [3] -11.8% | [4] -19.8% | [5] -3.3% | [6] -28.4%

CC(=O)Oc1ccccc1C#CC(=O)O
inactive: [1] 17.3% | [2] 25.6% | [3] 34% | [4] -1.2% | [5] -0.7% | [6] 15.4%

CC(=O)Nc1ncn(C)c1S(N)(=O)=O
inactive: [1] -4.3% | [2] -19.1% | [3] -1.45% | [4] -16.3% | [5] -7.9% | [6] 15.5%

Cc1ccc(S(=O)(=O)OCC(c2ccc(Cl)cc2)c2ccccc2Cl)cc1 (stereo not given)
inactive: [1] 14.6% | [2] 1.9% | [3] 3.6% | [4] 11.4% | [5] -1.15% | [6] 1.85%

FC1(F)C2(OCCO2)C(F)(F)C12OCCO2
inactive: [1] -1.6% | [2] -5.25% | [3] -1.8% | [4] -1.1% | [5] -8.5% | [6] -4.8%

C/C(CC(=O)Nc1ccc(Cc2ccc(Cl)cc2)cc1)=N/Nc1ccc([N+](=O)[O-])cc1[N+](=O)[O-]
inactive: [1] 28.1% | [2] -0.25% | [3] 31.4% | [4] -1.15% | [5] -8.55% | [6] 22.6%

Cn1c(=O)c2c(ncn2CN2CCN(Cn3cnc4c3c(=O)n(C)c(=O)n4C)CC2)n(C)c1=O
inactive: [1] 2.75% | [2] 28.2% | [3] -7.45% | [4] 16.1% | [5] -63.9% | [6] -30%

CCN(CC)CC(O)Cn1cnc2c(=S)nc[nH]c21 (stereo not given)
inactive: [1] 8.7% | [2] -4.05% | [3] -3.45% | [4] 4.9% | [5] 1.45% | [6] -4.45%

NC(=O)CCN(CCC(N)=O)c1ccc2c(c1)C(=O)c1ccccc1-2
inactive: [1] -7.3% | [2] -6.05% | [3] -8% | [4] -22.9% | [5] 15.5% | [6] -14.9%

c1ccc(C(SN=C2CCCCC2)(c2ccccc2)c2ccccc2)cc1
inactive: [1] -4.35% | [2] -2.6% | [3] -25.6% | [4] 10.9% | [5] -1.2% | [6] -13.1%

O=C(O)C(C(=O)O)C1CCCCC1
inactive: [1] -14.6% | [2] -20.6% | [3] -20.6% | [4] -0.95% | [5] -6.5% | [6] -15.8%

Nc1ccccc1CO
inactive: [1] 3% | [2] 2.4% | [3] 2.25% | [4] -0.05% | [5] -4.65% | [6] 7.1%

N/N=C(\C(=O)Nc1c(Cl)cc([N+](=O)[O-])cc1Cl)C(c1cnc2ccc([N+](=O)[O-])cc2n1)[N+](=O)[O-] (stereo not given)
inactive: [1] -38.7% | [2] 0.7% | [3] 10.4% | [4] 15.1% | [5] -23.5% | [6] -26.6%

COc1ccc(C2SC(N)=Nc3c2c(C)nn3C(=O)c2ccccc2O)cc1 (stereo not given)
inactive: [1] 15.9% | [2] 10.1% | [3] 40.5% | [4] 5.85% | [5] 49.1% | [6] 29.4%

CC(C)(C)OC[C@H](O)CC#N
inactive: [1] -8.2% | [2] -61.4% | [3] -36.1% | [4] -20.4% | [5] -30.8% | [6] -26.4%

COC(=O)c1ccc(O)c(CN(C)C)c1
inactive: [1] 26.6% | [2] -10.6% | [3] 6.6% | [4] 3.4% | [5] -15.1% | [6] 18.8%

O=C(C(=O)c1cccc(Cl)c1)c1ccccc1
inactive: [1] 21.4% | [2] 24.6% | [3] 5% | [4] 2.85% | [5] -15.2% | [6] -5.45%

O=c1c(O)c(-c2ccc(O)cc2O)oc2cc(O)cc(O)c12
inactive: [1] -8.35% | [2] -29.2% | [3] -3.55% | [4] 3.5% | [5] -19.4% | [6] -26.8%

Cc1ccc(NC(=O)/C(CC(=O)c2sc(Nc3ccccc3Cl)nc2C)=N\Nc2ccc([N+](=O)[O-])cc2[N+](=O)[O-])c(C)c1
inactive: [1] -1% | [2] 17.1% | [3] 4.25% | [4] -12.1% | [5] 4.55% | [6] -4.25%

CC(=O)Nc1c(Cl)c(Cl)c2c(c1Cl)Cc1cc([N+](=O)[O-])ccc1-2
inactive: [1] 9.2% | [2] -12.8% | [3] 7.6% | [4] -9.1% | [5] 3.15% | [6] 2.1%

CC1=C(O)C(=O)C2C(=O)C1C(C)C2c1ccccc1 (stereo not given)
inactive: [1] -5.45% | [2] 3.05% | [3] -32.2% | [4] -7.6% | [5] -11.6% | [6] -13.9%

CC(C)CC(Nc1ccc2ccccc2c1)C(N)=O (stereo not given)
inactive: [1] -6.9% | [2] -44.4% | [3] 10.2% | [4] 8.65% | [5] 10.8% | [6] -3.4%

O=c1nnc(O)c2n(O)cccc1-2
inactive: [1] -24.2% | [2] -11.8% | [3] 6.55% | [4] -42.5% | [5] -1.75% | [6] 14%

Cc1noc2ncnc(NCCCN(C)C)c12
inactive: [1] 13.4% | [2] 4.3% | [3] -0.8% | [4] -6.95% | [5] 1.55% | [6] -0.9%

CCC1=Nc2ccccc2C(c2ccccc2)NC1=O (stereo not given)
inactive: [1] -2% | [2] -19.7% | [3] 4.5% | [4] 6% | [5] -9.65% | [6] 24.9%

CC(=O)CC(C)=NCCCCN=C(C)CC(C)=O
inactive: [1] -12.6% | [2] -29.1% | [3] 5.55% | [4] 5.35% | [5] -25.2% | [6] -17.3%

O=S1(=O)CS/C(=N/C(=S)N(Cc2ccccc2)Cc2ccccc2)N1c1ccccc1
inactive: [1] 43% | [2] 14% | [3] 35.1% | [4] 24.8% | [5] -3.85% | [6] 29.6%

CCOC(OCC)C(C)(C)OC=O
inactive: [1] -9.2% | [2] -20.8% | [3] -7.7% | [4] 24.2% | [5] 10.6% | [6] 6.6%

CCc1cc(C)cc(C(C)(C)C)c1
inactive: [1] 12.4% | [2] -17.8% | [3] 25.1% | [4] 7.15% | [5] -8.35% | [6] 22%

COc1cc(/C=C/C(=O)N[C@@H]2C(=O)N3[C@@H]2SC(C)(C)[C@@H]3C(=O)O)cc(OC)c1OC
inactive: [1] -5.6% | [2] -18.4% | [3] -34.8% | [4] 10.1% | [5] -7% | [6] -43.9%

COc1cc(CCCCC(=O)O)ccc1OC(=O)c1ccccc1
inactive: [1] -15.6% | [2] -4.85% | [3] 1.85% | [4] 2.05% | [5] -6.3% | [6] -5.1%

O=[N+]([O-])c1nccn1CCCNc1c2ccccc2nc2ccccc12
inactive: [1] 25.1% | [2] 7.95% | [3] 27.8% | [4] 23.1% | [5] 6.5% | [6] 17.9%

COC1CC(OC2CCC3(C)C(=CCC4C3C(OC(C)=O)C(OC(=O)CC(C)C)C3(C)C(C(C)=O)CCC43O)C2)OC(C)C1OC1CC(OC)C(OC2CC(OC)C(OC3OC(C)C(OC4OC(CO)C(O)C(O)C4O)C(OC)C3O)C(C)O2)C(C)O1 (stereo not given)
inactive: [1] 2.4% | [2] 5.2% | [3] 16.4% | [4] 21.6% | [5] -7.45% | [6] -38.4%

OC12CCCCCC1(N1CCOCC1)c1ccccc12 (stereo not given)
inactive: [1] -8.2% | [2] -11.7% | [3] -29.7% | [4] -21.1% | [5] -37.2% | [6] -24.3%

Cc1cccc(C)c1NC(=O)N(Cc1ccccc1)Cc1ccccc1
inactive: [1] 1.65% | [2] 15.2% | [3] 20.6% | [4] -2% | [5] 36.7% | [6] 30.6%

O=C1C(Br)=C(c2ccccc2)C(c2ccccc2)=C1c1ccccc1
inactive: [1] 45.6% | [2] 25.9% | [3] 51% | [4] 21.9% | [5] 22.7% | [6] 55%

CO/N=C1/c2sccc2[C@H](NC(=O)C(Cc2ccccc2)NC(=O)OC(C)(C)C)[C@@H]1O (stereo not given in full)
inactive: [1] -18.2% | [2] -13.1% | [3] -14% | [4] -11.9% | [5] -2.35% | [6] 13.7%

CC(C)(C)CC(C)(C)c1ccc(OCc2ccc(C(F)(F)F)cc2)cc1
inactive: [1] 14.2% | [2] 10.9% | [3] 5.1% | [4] 13.4% | [5] -4.8% | [6] -1.7%
